# Source: PubChem BioAssay
# A selection: hits, their analogues and other compounds. The true share with any hit is near 17%.
# TGFb inhibitor: qHTS for Inhibitors of TGF-b. AID 588855, 2011. actives 1.2% (n = 410,000). Potency, µM (top dose mostly 46.1 µM), inactives show at the highest dose activity, negative = inhibition, hits mostly inhibitors. HepG2 CAGA-GFP TGF-b/SMAD3 reporter, GFP fluorescence, 18 h; TGF-beta stimulated, 500 pg/mL final; also: % is scaled to controls: 0 for no effect and ±100 for the full control effect; nearly all actives have a fitted effect of over 65% in size
#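 HEPG2 CAGA-GFP reporter cells (1000/well, DMEM with 1% FBS) received compounds, then recombinant TGF-beta at 500 pg/mL final for 18 hours at 37 degrees C. Per-cell GFP summed per well was normalised to unstimulated and stimulated DMSO controls before curve fitting.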
# DT40 TDP1 CPT: qHTS for Inhibitors of human tyrosyl-DNA phosphodiesterase 1 (TDP1): qHTS in cells in presence of CPT; actives 12% (n = 420,000); chicken DT40 Tdp1-/-;hTDP1 cells + 20 nM CPT, ATP luminescence, 48 h; Potency, µM (top dose mostly 46.2 µM), inactives show at the top dose activity change, negative = growth inhibition, usual class: inhibitors; also: % is scaled to controls: 0 for no effect and ±100 for the full control effect; nearly all actives have a fitted effect of over 55% in size
#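 Cell growth measured by CellTiter-Glo luminescence after a minimum 48 h, 37 C compound exposure with 20 nM CPT in Tdp1-knockout DT40 cells stably expressing hTDP1, seeded 400/well; qHTS titration format.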
# HepG2 viability: qHTS for Inhibitors of TGF-b: Cytotox Counterscreen. HepG2 CAGA-GFP viability, ATP luminescence, 18 h. Potency, µM (titrated, usually from 46.1 µM), without a hit: at the top dose activity change, negative = cytotoxicity, most hits filed as cytotoxic. actives 0.76% (n = 410,000)
#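 CellTiter-Glo luminescence gave cytotoxicity after 18 hours at 37 degrees C. The cells were HepG2 CAGA-GFP in 1% FBS DMEM, stimulated with 500 pg/mL TGF-beta after compound addition. %Activity was normalised to no-cell wells (complete cell-killing) and DMSO (no toxicity), and curves were fitted and classified.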
# HT1080-NT tox: qHTS for induction of synthetic lethality in tumor cells producing 2HG: qHTS for the HT-1080-NT fibrosarcoma cell line; AID 686970, 2013; Potency, µM (series often up to 46.1 µM), for inactives: at the highest dose activity, negative = less viability, usual class: cytotoxic; HT-1080-NT fibrosarcoma viability, CellTiter-Glo ATP luminescence, 48 h; actives 1.6% (n = 360,000);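 also: NT is the 2HG producing partner of a matched IDH1 knockdown line; 0% = DMSO-treated cells and -100% = media-only wells without cells; nearly all actives have a fitted effect of over 55% in size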
#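 HT-1080-NT; 750 cells/well; 5% FBS RPMI; 48 h compound, 37 degrees C; CellTiter-Glo luminescence; curve fitting and curve-class assignment.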
# HT1080 IDH1KD tx: qHTS for induction of synthetic lethality in tumor cells producing 2HG: qHTS for the HT-1080-IDH1KD cell line. HT-1080 IDH1 knockdown viability, ATP luminescence, 48 h. Potency, µM (top dose mostly 46.1 µM), for inactives: top-dose activity, negative = toxicity, most hits filed as cytotoxic. actives 2% (n = 360,000). AID 686971, 2013;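 also: 0% = DMSO wells and -100% = cell-free medium wells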
#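 After a 2 h attachment period, IDH1KD HT-1080 cells took pin-transferred compound for 48 h at 37 °C; ATP-based luminescence after 10 min room-temperature reagent incubation reported viability.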
# DT40 TDP1 no CPT: qHTS for Inhibitors of human tyrosyl-DNA phosphodiesterase 1 (TDP1): qHTS in cells in absence of CPT. DT40 Tdp1-/- hTDP1 cells, no CPT, ATP luminescence, 48 h. Potency, µM (highest dose often 46.2 µM), inactives show top-dose activity change, negative = growth inhibition, hits mostly inhibitors. actives 15% (n = 420,000). AID 686978, 2013; also: % is scaled to controls: 0 for no effect and ±100 for the full control effect; nearly all actives have a fitted effect of over 55% in size
#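 Cells were dispensed at 400 per well, compounds added by pin tool, plates incubated ≥48 hr at 37 °C, then CellTiter-Glo added for 30 min at room temperature before luminescence reading. Line: DT40 Tdp1-/- complemented with hTDP1; camptothecin omitted.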
# * marks the source's active call; other numbers are inactive results; ? = inconclusive; . = not tested or not shown; [ ] = another dose, or the depositor's remark. Calls follow the shape of the dose curve; as a rule, active = well fitted curve in the direction sought with a large enough effect; inconclusive = small, poorly fitted or top-dose-only effect, or another doubt; inactive = no such curve, though single readings can be large; an effect the other way counts as inactive or inconclusive. Potency is read from the fitted curve at half-maximal effect.
SMILES,TGFb inhibitor,DT40 TDP1 CPT,HepG2 viability,HT1080-NT tox,HT1080 IDH1KD tx,DT40 TDP1 no CPT
C=CCOc1ccccc1CN(C(=O)CCl)c1ccc2c(c1)OCO2,?,18µM*,-71%,3.7µM*,2.6µM*,10µM*
CC(=O)c1ccc(NC(=O)c2ccc(CSc3ccccc3)o2)cc1,-17%,16µM*,-32%,4%,0%,?
CCOc1ccc(N(C(=O)c2snc(C(N)=O)c2N)C(C(=O)NCC2CCCO2)c2ccc(C)o2)cc1 (configuration not stated),2%,18µM*,-17%,6%,-13%,?
O=S(=O)(c1ccc(OC(F)(F)F)cc1)N1CCC(c2nc3ccccc3s2)CC1,-21%,11%,-11%,.,.,23%
COc1ccc(C(=O)N/N=C/C(=O)c2ccccc2)cc1,0%,-22%,-10%,8%,4%,2%
CCOC(=O)CCN(C(=O)Nc1ccccc1)C1CCCCC1,-13%,3%,4%,-6%,-3%,-8%
COc1ccc(CNC(=O)c2ccc(-c3nc(CSc4ccccc4)c(C)o3)cc2)c(OC)c1,-13%,-3%,-7%,.,.,-27%
COc1ccc(CN=C2NN=C(c3cccc(OC)c3)CS2)cc1,-11%,17%,-12%,7%,1%,?
Cc1[nH]nc2c1/C(=N/O)CC(c1ccccc1)C2 (configuration not stated),-1%,-5%,-18%,0%,0%,4%
COc1ccc(CN2CCc3c(c(=O)n4ncc(C(=O)N5CCN(c6ccccc6F)CC5)c4n3C)C2)cc1,?,18µM*,-20%,.,.,8.2µM*
O=S(=O)(NCC(c1cccs1)S(=O)(=O)c1ccccc1)c1ccccc1 (configuration not stated),7.1µM*,1.2µM*,10µM*,.,.,1.8µM*
Cc1ncc(CO)c(/C=N/NC(=S)Nc2ccc(Cl)c(Cl)c2)c1O,?,16µM*,-72%,-13%,-28%,13µM*
Cc1ccc(NC(=O)CCSc2nnnn2-c2ccc3c(c2)OCO3)cc1C,8%,?,-11%,-16%,-11%,?
CCOc1cccc(CN2CCCC(N3CCc4cc(OC)c(OC)cc4C3)C2)c1O (configuration not stated),4%,-24%,-4%,-4%,1%,?
Cc1noc(C)c1COc1ccccc1C(=O)Nc1ccc(C(N)=O)cc1,8%,24%,-15%,0%,-1%,3%
COC(=O)c1scc(-c2ccc(C)cc2)c1S(=O)(=O)Nc1cc(C)ccc1OC,-3%,?,-14%,.,.,23µM*
COc1cccc(C2=NNC(=NCc3ccccc3)SC2)c1,?,?,1%,-7%,-29%,?
CC(C)c1ccc(NC(=O)C2Cc3ccccc3N2C(=O)c2ccccc2)cc1 (configuration not stated),1%,18µM*,0%,.,.,5.8µM*
CC[C@]12c3[nH]c4ccc(OC)cc4c3CCN1C(=O)C(CC(=O)NCc1cccc(C(F)(F)F)c1)C[C@@H]2C(=O)N1CCN(C(=O)c2ccco2)CC1 (some centres not stated),?,?,-5%,1%,-5%,?
c1ccc(-n2nnc3c(N4CCOCC4)ncnc32)cc1,10%,-11%,-38%,-4%,-1%,?
O=C1Nc2ccc(I)cc2/C1=C/c1cc(Br)c(O)c(Br)c1,.,13µM*,.,.,.,?
CCCCNC(=O)c1nc(C2CCN(S(=O)(=O)c3ccc(C(F)(F)F)cc3)CC2)oc1-c1ccccc1,.,5.8µM*,.,-23%,-11%,7.3µM*
OC(c1cc(-c2ccc(Cl)cc2)nc2ccccc12)C1CCCCN1 (configuration not stated),-7%,23µM*,-18%,?,-8%,26µM*
CCCCOc1ccc(C(=O)N(Cc2ccco2)Cc2ccco2)cc1,?,?,-36%,.,.,21µM*
CCOC(=O)C[C@@H]1OC[C@H](CO)N1S(=O)(=O)c1ccc(C)cc1,.,10%,.,3%,-5%,11%
SMILES,TGFb inhibitor,DT40 TDP1 CPT,HepG2 viability,HT1080-NT tox,HT1080 IDH1KD tx,DT40 TDP1 no CPT
CCOC(=O)C1CCCN(C(=O)c2cc(C)n(C(C)(C)C)n2)CC1 (configuration not stated),11%,-5%,-4%,9%,7%,-22%
COc1ccc(NC(=O)CCn2nc(-c3ccccc3OC)c3c(C)cc(C)nc32)cc1,?,?,-38%,.,.,21µM*
Cc1cccc(-c2nc3scc(CCNC(=O)c4ccccc4Cl)n3n2)c1,4%,?,-10%,.,.,21µM*
Cc1ccc(-c2cc(=O)c3ccccc3[nH]2)cc1,-2%,16µM*,-5%,?,?,9.2µM*
Cc1ccc(Cl)cc1-n1ncc2c(NC3CCCCC3)ncnc21,?,9.2µM*,-21%,.,.,15µM*
CCS(=O)(=O)N1CCc2cc(C(=O)NCCc3ccc(OC)c(OC)c3)ccc21,-1%,-6%,-2%,.,.,-13%
O=C(c1cc([N+](=O)[O-])ccc1Cl)N1CCc2ccccc21,?,-22%,22%,-4%,-16%,-28%
Cc1cc(=O)oc2cc(NC(=O)Cc3ccccc3)ccc12,-26%,9%,-18%,20%,21%,-20%
CC(CC(=O)NC(C)c1ccc2c(c1)OCCO2)c1ccccc1 (configuration not stated),-12%,-8%,1%,7%,-2%,-4%
Cc1cc(C)cc(Cn2cc(CN3CC(N(C)C)CS3(=O)=O)nn2)c1 (configuration not stated),.,2%,.,17%,1%,-13%
NS(=O)(=O)c1ccc(CCNC(=O)CNCCc2ccccc2)cc1,-12%,-10%,-16%,1%,9%,-22%
